Data reported in the supplement of paper PMC10127200.
Structures can show the parent of a compound that is named as a salt.

Tests used:
Assay in all cases: Euclidean distance of Cell Painting phenotypic profile (signed KS, 77 features) to DMSO centroid (dimensionless distance); 5 or 10 uM (library dependent); higher = stronger phenotypic change vs DMSO (phenoactivity)
Conditions in all cases: 48 h
786-O = tested on: 786-O
Procedure, shortened: (§1)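 Phenoactivity is computed as Euclidean distance to the median vehicle profile. The profiles, drawn from 77 Harmony features scored as signed Kolmogorov-Smirnov statistics versus same-plate vehicle wells, were corrected for plate position, correlation-weighted and replicate-averaged at the top dose. Stained cells were imaged confocally at 20X (9 fields/well) after 48 h with library compounds at 10 or 5 uM, 0.1% DMSO final, in five cancer lines and a healthy fibroblast line.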

A549 = tested on: A549
Procedure, shortened: as §1

DU145 = tested on: DU145
Procedure, shortened: as §1

FB = tested on: FB
Procedure, shortened: as §1

HEPG2 = tested on: HEPG2
Procedure, shortened: as §1

OVCAR4 = tested on: OVCAR4
Procedure, shortened: as §1

Row | SMILES | Euclidean distance (786-O) | Euclidean distance (A549) | Euclidean distance (DU145) | Euclidean distance (FB) | Euclidean distance (HEPG2) | Euclidean distance (OVCAR4)
1 | C1=N/C2=N/c3ccc(OCCN4CCCC4)c(c3)COC/C=C/COCc3cccc(c3)C(=C1)N2 [Pacritinib (SB1518)] | 3.54 | 3.52 | 2.51 | 3.49 | 3.79 | 3.42
2 | C=C[C@H]1CN2CC[C@H]1C[C@@H]2[C@@H](O)c1ccnc2ccc(OC)cc12 [Quinidine sulfate] | 0.69 | 0.88 | 1.08 | 0.954 | 0.831 | 
3 | CCC1=C(C)CN(C(=O)NCCc2ccc(S(=O)(=O)NC(=O)N[C@H]3CC[C@H](C)CC3)cc2)C1=O [Glimepiride] | 1.39 | 0.608 | 0.621 | 0.992 | 0.508 | 0.801
4 | CC(CN1c2ccccc2Sc2ccccc21)N(C)C (stereo not given) [Promethazine HCl] | 0.72 | 0.962 | 1.47 | 1.72 | 0.856 | 1.1
5 | C[C@@H]1CC(=O)NN=C1c1ccc(NN=C(C#N)C#N)cc1 [Levosimendan] | 1.83 | 0.486 | 1.3 | 1.44 | 0.487 | 0.625
6 | O=C1c2c(O)cccc2C([C@@H]2O[C@H](CO)[C@@H](O)[C@H](O)[C@H]2O)c2cc(CO)cc(O)c21 (stereo not given in full) [Aloin] | 1.2 | 0.555 | 0.756 | 0.842 | 0.479 | 0.881
7 | CN1CCN(CC(=O)N2c3ccccc3C(=O)Nc3cccnc32)CC1 [Pirenzepine dihydrochloride] | 0.695 | 1.06 | 0.77 | 0.7 | 1.03 | 0.804
8 | NC1(Cc2ccc(Cl)cc2)CCN(c2ncnc3[nH]ccc23)CC1 | 1.5 | 1.13 | 1.5 | 1.39 | 1.17 | 1.39
9 | CC(C)Cc1ccc([C@@H](C)C(=O)NS(C)(=O)=O)cc1 [Reparixin (Repertaxin)] | 1.16 | 0.942 | 0.933 | 1.09 | 1.25 | 1.04
10 | OCC(O)CN1CCN(c2ccccc2)CC1 (stereo not given) [Dropropizine] | 1.11 | 1.8 | 1.39 | 1.1 | 0.735 | 1.98
11 | O=C(CCCCCCNC(=O)c1cnc(N(c2ccccc2)c2ccccc2)nc1)NO [Ricolinostat (ACY-1215)] | 1.87 | 1.63 | 1.29 | 3.31 | 2.26 | 2.18
12 | CN(C)[C@@H]1C(O)=C(C(N)=O)C(=O)[C@@]2(O)C(O)=C3C(=O)c4c(O)ccc(Cl)c4[C@@](C)(O)[C@H]3C[C@@H]12 [Chlortetracycline HCl] | 1.45 | 0.912 | 1.04 | 0.904 | 0.464 | 1.05
13 | Clc1ccc(CCCOCCCN2CCCCC2)cc1 [Pitolisant hydrochloride] | 0.716 | 0.836 | 0.816 | 0.98 | 0.955 | 0.758
14 | C=CC(=O)Nc1cc(Nc2nccc(-c3cn(C)c4ccccc34)n2)c(OC)cc1N(C)CCN(C)C [Osimertinib mesylate] | 4.85 | 4.05 | 2.93 | 5.59 | 5.06 | 4.46
15 | CC(C)N(CC[C@H](c1ccccc1)c1cc(CO)ccc1O)C(C)C | 1.1 | 0.675 | 0.538 | 0.842 | 1.02 | 1.05
16 | Cn1cc(C2=C(c3cn(CCCSC(=N)N)c4ccccc34)C(=O)NC2=O)c2ccccc21 [Ro 31-8220 Mesylate] | 2.7 | 3.02 | 2.58 | 2.92 | 3.24 | 2.82
17 | O=c1[nH]c(=O)n([C@H]2C[C@H](O)[C@@H](CO)O2)cc1C(F)(F)F [Trifluridine] | 2.89 | 3.28 | 2.74 | 1.07 | 3.56 | 2.85
18 | CO/N=C(\C(=O)N[C@@H]1C(=O)N2C(C(=O)OC(C)OC(C)=O)=C(COC(N)=O)CS[C@H]12)c1ccco1 (stereo not given in full) [Cefuroxime axetil] | 0.923 | 0.763 | 0.929 | 1.28 | 1.28 | 1.41
19 | O=C(O)c1ccccc1 [Benzoic Acid] | 1.39 | 1.16 | 1.58 | 0.886 | 1.6 | 0.868
20 | COc1ccc(-c2ccc3cc(C(=O)O)ccc3c2)cc1C12CC3CC(CC(C3)C1)C2 [Adapalene] | 1.76 | 2.58 | 1.39 | 2.18 | 1.73 | 2.03
21 | C[C@@]12C[C@@]3(O)O[C@@H](O1)[C@]1(COC(=O)c4ccccc4)[C@H]3C[C@@]12O[C@@H]1O[C@H](CO)[C@@H](O)[C@H](O)[C@H]1O [Paeoniflorin] | 1.19 | 0.375 | 0.983 | 0.985 | 0.474 | 1.17
22 | CCOC(=O)c1c(N)sc2c1CCN(Cc1ccccc1)C2 [Tinoridine hydrochloride] | 1.51 | 0.9 | 1.2 | 1.13 | 0.814 | 1.31
23 | CCCCc1nc(-c2ccc(OCCCN(CC)CC)cc2)cn1-c1ccc(Oc2ccc(Cl)cc2)cc1 [Azeliragon] | 6.58 | 4.65 | 0.73 | 3.3 | 1.05 | 1.71
24 | Cc1cccc(-c2nn3c(c2-c2ccnc4ccc(C(N)=O)cc24)CCC3)n1 | 1.39 | 1.06 | 0.926 | 1.47 | 1.04 | 1.18

Row | SMILES | Euclidean distance (786-O) | Euclidean distance (A549) | Euclidean distance (DU145) | Euclidean distance (FB) | Euclidean distance (HEPG2) | Euclidean distance (OVCAR4)
25 | COC(=O)C1=C(C)NC(C)=C(C(=O)OC)C1c1ccccc1[N+](=O)[O-] [Nifedipine] | 1.37 | 0.783 | 0.776 | 1.11 | 1.58 | 
26 | COc1ccc(CCN(C)CCCC(C#N)(c2ccc(OC)c(OC)c2)C(C)C)cc1OC (stereo not given) [Verapamil HCl] | 0.99 | 0.567 | 0.723 | 1.41 | 0.719 | 
27 | CCOC(=O)O[C@]1(C(=O)OCCl)CC[C@H]2[C@@H]3CCC4=CC(=O)C=C[C@]4(C)[C@H]3[C@@H](O)C[C@@]21C [Loteprednol etabonate] | 1.18 | 2.23 | 1.71 | 1.66 | 0.658 | 1.81
28 | N#Cc1cc(CN2CCC(Nc3ncnc4sc(Cl)cc34)CC2)ccc1F | 0.974 | 1.39 | 1.03 | 1.19 | 1.15 | 1.37
29 | C[C@@H](OC[C@@]1(c2ccccc2)CC[C@]2(CCC(=O)N2)CN1)c1cc(C(F)(F)F)cc(C(F)(F)F)c1 [Rolapitant] | 1.23 | 1.85 | 1.34 | 1.17 | 1.3 | 1.41
30 | CCN(CC)CCOC(=O)c1ccc(N)cc1 [Procaine] | 0.916 | 0.935 | 0.941 | 1.08 | 1.37 | 0.75
31 | COc1cc2nc(N3CCN(C(=O)C4COc5ccccc5O4)CC3)nc(N)c2cc1OC (stereo not given) [Doxazosin] | 1.52 | 1.28 | 1.55 | 0.683 | 0.609 | 1.18
32 | CN(Cc1cnc2nc(N)nc(N)c2n1)c1ccc(C(=O)N[C@@H](CCC(=O)O)C(=O)O)cc1 [Methotrexate disodium] | 2.05 | 3.23 | 0.912 | 0.603 | 1.47 | 2.39
33 | O=C(Cc1ccc(-c2ccc(OCCN3CCOCC3)cc2)cn1)NCc1ccccc1 | 3.21 | 3.15 | 4.51 | 2.74 | 3.85 | 2.99
34 | COc1cc2nccc(Oc3ccc(NC(=O)C4(C(=O)Nc5ccc(F)cc5)CC4)cc3)c2cc1OC | 2.21 | 2.82 | 1.36 | 3.32 | 2.4 | 3.08
35 | CO[C@H]1C[C@@H]2CC[C@@H](C)[C@@](O)(O2)C(=O)C(=O)N2CCCC[C@H]2C(=O)O[C@H]([C@H](C)C[C@@H]2CC[C@@H](O)[C@H](OC)C2)CC(=O)[C@H](C)/C=C(\C)[C@@H](O)[C@@H](OC)C(=O)[C@H](C)C[C@H](C)/C=C/C=C/C=C/1C [Rapamycin (Sirolimus)] | 2.74 | 1.97 | 1.21 | 3.07 | 1.86 | 2.1
36 | O=C(O)CCCN1CCC(O[C@@H](c2ccc(Cl)cc2)c2ccccn2)CC1 [Bepotastine] | 0.883 | 0.582 | 0.573 | 0.639 | 0.595 | 0.955
37 | Cc1ccc(NC(=O)c2ccc(CN3CCN(C)CC3)cc2)cc1Nc1nc(-c2cccnc2)cs1 [Masitinib (AB1010)] | 2.6 | 2.76 | 2.65 | 3.16 | 2.4 | 2.08
38 | CS(=O)(=O)CCNCc1ccc(-c2ccc3ncnc(Nc4ccc(OCc5cccc(F)c5)c(Cl)c4)c3c2)o1 [Lapatinib] | 4.13 | 3.1 | 2.2 | 2.22 | 3.72 | 3.77
39 | NS(=O)(=O)c1ccccc1 [Benzenesulfonamide] | 1.16 | 0.87 | 1.05 | 1.27 | 0.909 | 0.962
40 | CCn1c(=O)c(-c2cc(NC(=O)Nc3ccccc3)c(F)cc2Br)cc2cnc(NC)cc21 [Ripretinib (DCC-2618)] | 2.86 | 3.27 | 2.91 | 3.89 | 2.27 | 3.18
41 | CC1(C)S[C@@H]2[C@H](NC(=O)[C@H](N)c3ccc(O)cc3)C(=O)N2[C@H]1C(=O)O [Amoxicillin Sodium] | 1.03 | 1.17 | 1.56 | 1.06 | 1.08 | 1.78
42 | COc1ccc(S(=O)(=O)Nc2cccnc2Nc2ccc(O)cc2)cc1 | 2.73 | 2.61 | 3.18 | 2.99 | 3.33 | 3.12
43 | NCC[C@H](O)C(=O)N[C@@H]1C[C@H](N)[C@@H](O[C@H]2O[C@H](CN)[C@@H](O)[C@H](O)[C@H]2O)[C@H](O)[C@H]1O[C@H]1O[C@H](CO)[C@@H](O)[C@H](N)[C@H]1O [Amikacin hydrate] | 1.52 | 1.1 | 0.584 | 1.08 | 1.29 | 1.07
44 | Cc1cccc(Nc2ccccc2C(=O)O)c1C [Mefenamic Acid] | 0.733 | 0.521 | 0.8 | 1.14 | 0.673 | 0.64
45 | CC(=O)OC(C)OC(=O)C(C)c1ccc(-c2ccccc2)c(F)c1 (stereo not given) [Flurbiprofen Axetil] | 1.28 | 0.882 | 0.893 | 1.57 | 1.39 | 1.44
46 | O=c1cc(-c2ccc(O)cc2)oc2cc(O)cc(O)c12 [Apigenin] | 1.18 | 0.946 | 1.17 | 1.39 | 1.73 | 1.32
47 | CN1CCN(C2=Nc3cc(Cl)ccc3Nc3ccccc32)CC1 [Clozapine] | 1.75 | 1.56 | 1.21 | 0.901 | 1.03 | 1.34
48 | CC1=C(C(=O)Nc2cc3cn[nH]c3cc2F)C(c2ccc(C(F)(F)F)cc2)CC(=O)N1 (stereo not given) | 2.35 | 1.68 | 2.39 | 2.35 | 0.954 | 2.51
